# TDP1 block = blocks human tyrosyl-DNA phosphodiesterase 1; Q9NUW8; recombinant TDP1, AlphaScreen DNA substrate cleavage; Potency, µM (series often up to 130 µM), for the others: at the highest dose activity change, negative = inhibition, hits mostly inhibitors; 350,000 compounds, 0.28% hits; AID 485290; further: on the % scale 0 is the no-effect control and ±100 the full control effect; nearly all actives have a fitted effect of over 40% in size
#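 AlphaScreen read-out: signal falls as enzyme removes the 3' tyrosine-FITC from a 5'-biotinylated DNA oligo (15 nM, 5 min, RT). Enzyme was E. coli-made recombinant Tdp1 at 1 nM, exposed to compound for 15 min beforehand; beads 10 ug/ml, 10 min.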
# RECQ1 inh = blocks DNA unwinding by human RECQ1 | P46063 | RECQ1 DNA unwinding, red fluorescence kinetic read | Potency, µM (series often up to 57.3 µM), for the others: at the highest dose activity, negative = inhibition, most hits filed as inhibitors | 240,000 compounds, 0.54% hits;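 further: plate controls were vehicle for no effect and no enzyme for full effect; nearly all actives have a fitted effect of over 30% in size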
#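 RECQ1T1 50 nM; forked duplex (20 bp + 30-nt ss tails) 200 nM, ATP 2 mM final; pH 8.0, 2 mM MgCl2, 2.5 ug/ml poly(dI-dC); 15 min compound preincubation; discontinuous kinetic read over 2 h at RT.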
# APE1 inh = inhibitors of human APE1 endonuclease; P27695; recombinant APE1, TAMRA/BHQ-2 abasic DNA cleavage fluorescence; Potency, µM (highest dose often 65.8 µM), for the others: top-dose activity change, negative = inhibition, usual class: inhibitors; 350,000 compounds, 0.35% hits; AID 2517;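 further: plate controls were vehicle for no effect and reference inhibitor for full effect; nearly all actives have a fitted effect of over 55% in size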
#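 Readout is kinetic fluorescence (ex 525, em 598 nm) from cleavage of 50 nM TAMRA/BHQ-2 THF abasic duplex by 0.75 nM APE1, compound added 15 min beforehand at RT.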
# BLM inh = blocks DNA unwinding by human BLM helicase | P54132 | recombinant BLM DNA unwinding, fluorescence dequenching | Potency, µM (series often up to 56.1 µM), inactives show at the top dose activity change, negative = inhibition, actives largely listed as inhibitors | 350,000 compounds, 0.2% hits;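 further: plate controls were vehicle for no effect and no enzyme for full effect; nearly all actives have a fitted effect of over 35% in size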
# FEN1 inh-1 = inhibitors of human flap endonuclease 1 | 390,000 compounds, 0.35% hits | Potency, µM (titrated, usually from 114 µM), for inactives: at the top dose activity change, negative = inhibition, usual class: inhibitors | Recombinant FEN1 flap cleavage, fluorescence, 15 min | P39748; further: on the % scale 0 is the no-effect control and ±100 the full control effect; nearly all actives have a fitted effect of over 65% in size
#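 FEN1 at 10 nM, compound pretreatment for 15 min (room temperature), 50 nM final substrate to initiate; endpoint reads at 0 and 15 min; DMSO-only plates used as vehicle background.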
# FEN1 inh-2 = FEN1 inhibition, cherry-pick retest; shares compounds with FEN1 inh-1; FEN1 flap cleavage, TAMRA/BHQ2 fluorogenic DNA substrate; Potency, µM, hits mostly inhibitors; 880 compounds, 79% hits; AID 720498; further: nearly all actives have a fitted effect of over 60% in size
# * hit, by the source's call; i = inactive; ? = inconclusive; . = no result given; [ ] = dose if it differs, or a comment. An excerpt weighted towards active compounds, which were near 0.92% of everything screened. The call rests on the fitted dose curve; in most records, active means well fitted curve in the direction sought with a large enough effect; inconclusive means small, poorly fitted or top-dose-only effect, or another doubt; inactive means no such curve, though single readings can be large; an effect the other way counts as inactive or inconclusive. Potency means the concentration at half of the fitted maximal effect.
SMILES,TDP1 block,RECQ1 inh,APE1 inh,BLM inh,FEN1 inh-1,FEN1 inh-2
COc1ccc2c(=O)n3nc(Nc4cccc(N5CCN(C)CC5)c4)sc3nc2c1,.,.,.,.,.,?
O=C(O)c1ccc(-c2ccc(/C=N/Nc3ccc([N+](=O)[O-])cc3)o2)cc1,1.3%,?,-9.4%,-22.3%,-18.6%,84.9*
CC(C)(C)/C(O)=C/c1nc2ccccc2oc1=O,5.6%,i,18.5%,-5.8%,20µM*,30.1*
CC[N+](CC)(CC)CCCCOc1ccc2c(c1)C(=O)c1cc(OCCCC[N+](CC)(CC)CC)ccc1-2,.,-7.2%,?,?,12.6µM*,21.3*
Cc1ccc(NC(=O)CN2C(=O)N/C(=C/c3ccccc3OCc3cccc(C(=O)O)c3)C2=O)cc1,6.0%[0.0935 µM],.,18.9µM*,?,70.8µM*,75.7*
CCOc1ccc(/C=C2\SC(=S)NC2=O)cc1OC,0.0%,-3.9%,5.3%,3.1%,-1.1%,.
O=C(CCN1C(=O)/C(=C/c2ccco2)SC1=S)Nc1ccc(C(=O)O)c(O)c1,.,.,21.2µM*,-7.8%,35.5µM*,84.9*
CC(=O)Nc1ccc(C2NC(C(=O)O)CCC2C)cc1 (configuration not stated),7.9%[21 µM],17.0%[11.5 µM],30.8%[12.4 µM],6.3%[12.4 µM],.,.
Cc1ccc(C(=O)Nc2nnc(CC(=O)N/N=C/c3ccc(O)c(O)c3)s2)cc1,.,.,1.89µM*,12.6µM*,11.2µM*,37.9*
N#CNC(=O)c1ccc(-n2cccc2/C=C2\NC(=O)N(CC(=O)Nc3ccc(Cl)cc3)C2=O)cc1,.,.,.,.,.,23.9*
CC(NC(=O)COC(=O)c1ccc([N+](=O)[O-])o1)c1ccccc1 (configuration not stated),-0.3%,.,-27.3%,.,?,15.1*
CCCCN(CC)C(=O)c1cc2c(=O)n3cccc(C)c3nc2n1C,-1.3%,.,.,0.6%,0.5%,.
CCCCNc1ccc(/C=C2\C=Cc3ccccc32)cc1,.,.,.,.,-1.5%,.
Cc1ccc(NC(=O)CN2C(=O)N/C(=C\c3cccn3-c3ccc(C(=O)NC#N)cc3)C2=O)cc1,.,.,.,.,.,30.1*
O=C1C(Nc2ccccc2)=CC(=O)c2ncccc21,16.1%,-8.9%,-11.5%,-27.5%,.,.
O=C(O)CCN1C(=O)C2CCCCC2C1=O (configuration not stated),-1.8%,-2.8%,-1.0%,0.1%,9.5%,.
CC(=O)Nc1sc2c(c1-c1ccc3nc[nH]c3c1)CCNC2,.,.,.,.,.,37.9*
Cn1c(N)c(C(=O)COC(=O)c2cc(-c3ccco3)nc3ccccc23)c(=O)n(Cc2ccccc2)c1=O,-0.3%,?,?,-28.2%,.,.
CC(C1SC(=S)NC1=O)C1SC(=S)NC1=O (configuration not stated),.,.,.,.,.,?
CC(NC1=CC(=O)c2cccnc2C1=O)C(O)c1ccccc1 (configuration not stated),.,.,.,.,?,?
O=C(O)C(c1ccccc1)N1C(=O)/C(=C\c2ccc(-c3ccc(Br)cc3)o2)SC1=S (configuration not stated),.,.,?,31.6µM*,20µM*,75.7*
CCNc1ncc2nc(-c3ccccc3)c(=O)n(CCOC)c2n1,.,-9.4%,16.8%,2.3%,.,.
O=C(CSc1nnc(-c2ccco2)n1Cc1ccccc1)NCc1ccccc1,7.3%,-4.2%,-2.1%,5.7%,-0.3%,.
CC1=C(C)C(=O)C(N2CCOCC2)=CC1=O,-0.6%,-5.0%,1.7%,-4.3%,0.2%,.
CCOC(=O)c1c(C)[nH]c(C)c1C(=O)COC(=O)c1ccc([N+](=O)[O-])s1,5.7%[56.1 µM],.,-21.5%,.,?,26.9*
N#CC(=Cc1ccc(O)c(O)c1)C(=O)NCc1ccccc1,.,.,.,.,-18.9%,.

# Source: PubChem (National Center for Advancing Translational Sciences (NCATS))
